Data published in PubChem BioAssay (NCI).
About 83,000 compounds went through this panel and 20% of them were active in at least one assay; those are over-represented in the sample as a whole.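 In brief: 96-well plates, 48 h treatment, single concentration, percent growth endpoint.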 Values without a mark were called inactive. The source made the active and inactive calls. How the source made its calls: active means growth percent below 10; inactive means the rest.

What was measured:
Assay in all cases: NCI-60 one-dose screen, 48 h (100 = growth as untreated, 0 = no growth, -100 = all killed)
HT29 colon = details: 10 µM unless noted
SNB-19 CNS = details: 10 µM unless noted
U251 CNS = details: 10 µM unless noted
PC-3 prostate = details: 10 µM unless noted
SK-MEL-5 melanoma = details: 10 µM unless noted
UACC-62 melanoma = details: 10 µM unless noted
LOX IMVI melanoma = details: 10 µM unless noted
SK-MEL-28 melanoma = details: 10 µM unless noted
SK-MEL-2 melanoma = details: 10 µM unless noted
SN12C renal = details: 10 µM unless noted
UO-31 renal = details: 10 µM unless noted
TK-10 renal = details: 10 µM unless noted
ACHN renal = details: 10 µM unless noted
CAKI-1 renal = details: 10 µM unless noted
A498 renal = details: 10 µM unless noted
CCRF-CEM leukemia = details: 10 µM unless noted
MOLT-4 leukemia = details: 10 µM unless noted
SNB-75 CNS = details: 10 µM
EKVX NSCLC = details: 10 µM unless noted

Row | SMILES | growth (HT29 colon) | growth (SNB-19 CNS) | growth (U251 CNS) | growth (PC-3 prostate) | growth (SK-MEL-5 melanoma) | growth (UACC-62 melanoma) | growth (LOX IMVI melanoma) | growth (SK-MEL-28 melanoma) | growth (SK-MEL-2 melanoma) | growth (SN12C renal) | growth (UO-31 renal) | growth (TK-10 renal) | growth (ACHN renal) | growth (CAKI-1 renal) | growth (A498 renal) | growth (CCRF-CEM leukemia) | growth (MOLT-4 leukemia) | growth (SNB-75 CNS) | growth (EKVX NSCLC)
1 | Nc1nnc(-c2ccc3ccccc3c2O)o1 | 105% | 97.1% | 90.4% | 82.8% | 94.8% | 97.5% | 85.3% | 97.8% | 97.9% | 95.9% | 61.5% | 128% | 91.7% | 96.8% | 103% | 88.7% | 75.5% |  | 
2 | CCCOC(=O)n1cccc1 |  | 100% | 107% | 91.6% | 109% | 91.5% | 89.8% | 116% | 118% | 94.2% |  | 110% |  | 108% | 106% | 99.2% | 117% | 75.4% | 99.7%
3 | COc1ccc(N2CCN(Cc3cc(C(=O)/C=C/c4c[nH]c5ccccc45)ccc3O)CC2)cc1 | 106% | 100% | 95% | 88.3% | 99.6% | 101% | 97.2% | 110% | 107% | 97.1% | 55.9% | 117% | 97.4% | 90.2% | 106% | 95.8% | 95% |  | 
4 | O=[N+]([O-])c1cccc(-c2nc3sccn3c2-c2ccnc(NCCCNS(=O)(=O)c3ccc(Cl)cc3)n2)c1 | 56.4% | 83.5% | 87.8% | 28.1% | -17.2% (active) | 7.02% (active) | 35.4% | 66% | 45.3% | 53.8% | 22.2% | 117% | 47.8% | 43.8% | 68% |  | 13.7% |  | 50.9%
5 | CC(C)CC1NC(C)(C)CO1 (stereo unspecified) | 97.5% | 115% | 109% | 94.4% | 104% | 106% | 97.2% | 111% | 113% | 112% | 90.2% | 96.4% | 113% | 92.5% |  | 102% | 124% |  | 123%
6 | Cc1cc(C)n(-c2nnc3n2N=C(c2ccc(-c4ccccc4)cc2)CS3)n1 | 6.89% (active) | 66.9% | 37.3% | 36.4% | 28.2% | 40.5% | 35.2% | 52.7% | -12.1% (active) | 53.4% | 46.6% | 50.6% | 54.8% | 52.8% | 20.4% | 28.1% | 28.5% |  | 
7 | CCO/C=N/C1=C(C#N)C(c2ccc(Cl)cc2)c2c(c3ccccc3n(C)c2=O)O1 (stereo unspecified) | 35% | 72.9% | 79.3% | 63% | 74.2% | 46.5% | 64.7% | 83.9% | 85.4% | 74.6% | 56.2% | 115% | 75.7% | -0.281% (active) | 47.9% |  | 75.2% |  | 74%
8 | COc1ccc(C2=Nn3c(nnc3-n3nc(C)cc3C)SC2)cc1 | -17% (active) | 46% | 15.5% | 9.91% (active) | 0.149% (active) | 39.5% | 26.9% | 54.8% | 16.8% | 33.2% | 45.8% | 49% | 35.6% | 53.1% | -8.89% (active) | 6.66% (active) | 5.34% (active) |  | 
9 | COc1ccc2c(c1)[nH]c(=O)c1c3cc(C)c(C)cc3cn21 |  | 25.6% | -97.1% (active) | -54.9% (active) | 10.3% | 42.5% | -99.2% (active) | -7.4% (active) | -4.76% (active) | -43.6% (active) | -31.4% (active) | -34% (active) | 17.5% |  | 42% |  | -10.9% (active) | 84.8% | 35.4%
10 | COc1ccc2c(c1)[nH]c(=O)c1c3cccc(F)c3cn21 |  | 39.1% | 0.931% (active) | 2.38% (active) | 27.6% | 40.3% | 38.8% | 61.4% | 63.3% | 39.3% | 33.1% | 46.8% | 37.7% |  | 59.3% | -17.5% (active) | 36.3% | 76.2% | 46.8%
11 | C=C[C@@H]1C[C@@H]2Cc3ccccc3N1O2 |  | 109% | 101% | 116% | 107% | 101% | 104% | 109% | 87.8% | 97.5% | 102% | 108% | 110% | 97.8% | 107% | -50% (active) | 28.9% | 102% | 99.5%
12 | Nc1ncnc2c1c(-c1ccc(Oc3ccccc3)cc1)nn2C[C@@H]1SSC[C@@H]1O |  | 60.7% | 37.5% | 55.4% | -86.4% (active) | -81.1% (active) | -20.5% (active) | 2.67% (active) | -57.5% (active) | 37.1% | 13.7% |  | 23.6% |  | 43.8% | -15% (active) | -38.1% (active) | 5.33% (active) | 25.2%
13 | CCC(=O)Oc1ccc(/C(=C(/C)Cc2cccc(OC)c2)c2ccc(OCCN(C)C)cc2)cc1 | 43.7% |  | 71.3% | 85.5% | 92.9% | 103% | 73.4% | 110% | 100% | 85.9% | 67.4% | 99.4% | 99.5% | 91.3% | 84.4% | 42.8% | 68.4% |  | 94.4%
14 | Cn1c(=O)cc(NC(=O)CN2CCN(c3cc4c(cc3F)c(=O)c(C(=O)O)cn4C3CC3)CC2)[nH]c1=O | 103% | 98.4% | 101% | 95.2% | 101% | 96.3% | 99.5% | 107% | 107% | 97.4% | 88.7% | 105% | 99.9% | 88.2% | 102% | 103% | 107% |  | 92.9%
15 | N#Cc1c(Nc2ccccc2)nc2n(c1=O)-c1ccccc1Sc1ccccc1-2 | 84.1% | 77.9% | 89.4% | 61.3% | 68.1% | 69.1% | 83.9% | 83.8% | 86.9% | 77.7% | 53.4% | 105% | 68.3% |  | 90.2% | 63.4% | 51.9% |  | 73%
16 | COc1cc(-c2nn(-c3cccc(NC(=O)c4cccc(C(F)(F)F)c4)c3)cc2-c2ccncc2)ccc1Cl | -12.1% (active) | 47.3% | 13.1% | 4.39% (active) | -33% (active) | 27.2% | 11.4% | 32.5% | -38.6% (active) | 34.4% | 25.1% | 8.08% (active) | 31.6% |  | -19% (active) | 3.1% (active) | 8.63% (active) |  | 
17 | CN1C(=O)N(C)C2C1NN=c1s/c(=C\C=C\c3ccccc3)c(=O)n12 (stereo unspecified) | 20.7% | 57.9% | 63.7% | 40.9% |  | 43.6% | 46.4% | 68.4% | 61.6% | 83.5% | 70.3% | 80% | 63.8% | 46.1% |  | 53.8% | 65.2% |  | 69.9%
